Reference: PubChem BioAssay (EPA / NIEHS)
Several values for one entry are separate records, joined by “and”; a condition that tells them apart may be missing. Equal values may be shown once. The source holds several records for some structures; these can differ, active in one and inactive in another. Activity calls are given as the source filed them. Rule for the calls: active = hit-call score of the fitted dose curve at least 0.9, where 1 is the maximum; inactive = score below 0.9.

Assay: IUF_NPC1_viability_72hr: Viability Assessment at 72 hours in the Leibniz Research Institute for Environmental Medicine (IUF) Neural Progenitor Cell Proliferation Assay (NPC1) (AID 2284209)
Method: IUF_NPC1 is a cell-based, multiplexed assay that uses hNPC, a human primary neural progenitor cells, with measurements taken at 72 hours after chemical dosing in a 96-well plate. Human neural progenitor cells (hNPC) are generated from human fetal brain cortex at gestational week (GW) 16-19. Grown in suspension culture and under proliferative conditions (proliferation media and growth factors), these cells represent neural progenitor cell proliferation. In the NPC1 assay, hNPC's are exposed to the test compound for 72h. Cell proliferation is assessed as an increase in sphere area using automated phase contrast imaging and as incorporation of Bromodeoxyuridine (BrdU) during DNA synthesis using a luminescence-based cell proliferation ELISA. In parallel, the cell viability is assessed using an alamar blue viability assay and the cytotoxicity using a lactate dehydrogenase dependent membrane integrity assay.IUF_NPC1_viability_72hr is one of 4 assay components measured from the IUF_NPC1 assay. It is designed to measure cell viability assessed as mitochondria-dependent reduction of resazurin to resorufin using the alamar blue cell viability assay. Viability is measured as a fluorescence signal (relative fluorescence unit) in a multiplate reader. Data from the IUF_NPC1_viability component was analyzed at the endpoint IUF_NPC1_viability in the positive analysis fitting direction relative to DMSO as the negative control and baseline of activity. Using a type of viability reporter, gain or loss-of-signal activity can be used to understand viability effects.
After the cell expansion period, the cells are cultured for up to four weeks in which they are passaged every week. Between one to three days after passaging, depending on the size chosen for passaging, spheres at a size of 0.3 mm are used in the assay. For the assessment of neural progenitor cell proliferation, the spheres are plated in poly-Hema coated 96-well U-bottom plates filled with proliferation medium containing growth factors (EGF and FGF). One 0.25 - 0.35 mm big sphere is plated in the middle of each well. Within 3 days NPCs proliferate and grow in size. Cultivation during the test method is performed at 37C and 5% CO2 at a pH of 7.2-7.6. As a positive control, spheres are cultivated in the absence of growth factors (EGF and FGF), which dramatically reduces proliferation. Exposure starts on the plating day (day 0) and is continued over three days, without chemical renewal, until the experiment is terminated. The assay is terminated by the assessment of cell viability, cytotoxicity, and proliferation by BrdU. All endpoints are generated from the same experimental run and from each well/sphere in the 96-well plate.

| Structure (SMILES) | outcome | AC50 |
| --- | --- | --- |
| COP(=O)(OC)OC(Br)C(Cl)(Cl)Br (centres undefined) | inactive |  |
| CCOC(=O)CC(SP(=O)(OC)OC)C(=O)OCC (centres undefined) |  | 1.06 µM (active) |
| C[N+]1(C)CCCCC1 | inactive |  |
| CN(C)[C@@H]1C(=O)C(C(N)=O)=C(O)[C@@]2(O)C(=O)C3=C(O)c4c(O)cccc4[C@@](C)(O)[C@H]3[C@H](O)[C@@H]12 | inactive |  |
| COP(=O)(OC)C(O)C(Cl)(Cl)Cl (centres undefined) | inactive |  |
| CCOP(=S)(OCC)OC(Cl)C(Cl)(Cl)Cl (centres undefined) | inactive |  |
| S=C1NCCN1 | inactive |  |
| CCOP(=O)(NC(C)C)Oc1ccc(SC)c(C)c1 (centres undefined) | inactive |  |
| CN1COCN(Cc2cnc(Cl)s2)C1=N[N+](=O)[O-] | inactive |  |
| CSC1=N[C@@](C)(c2ccccc2)C(=O)N1Nc1ccccc1 | inactive |  |
| O=[N+]([O-])c1cc(C(F)(F)F)c(Cl)c([N+](=O)[O-])c1Nc1ncc(C(F)(F)F)cc1Cl |  | 9.47 µM (active) |
| CC1=NNC(=O)N(/N=C/c2cccnc2)C1 | inactive |  |
| CCOP(=S)(OCC)Oc1cc(C)nc(C(C)C)n1 | inactive |  |
| COP(=O)(NC(C)=O)SC (centres undefined) | inactive |  |
| CC(C)N(C(=O)SCC(Cl)=C(Cl)Cl)C(C)C | inactive |  |
| CC[C@H](C)[C@H]1O[C@]2(C=C[C@@H]1C)C[C@@H]1C[C@@H](C/C=C(\C)[C@@H](O[C@H]3C[C@H](OC)[C@@H](O[C@H]4C[C@H](OC)[C@@H](NC)[C@H](C)O4)[C@H](C)O3)[C@@H](C)/C=C/C=C3\CO[C@@H]4[C@H](O)C(C)=C[C@@H](C(=O)O1)[C@]34O)O2 |  | 6.92 µM (active) and 2.51 µM (active) |
| CCOP(=O)(OCC)Oc1cc(C)nc(C(C)C)n1 | inactive |  |
| CCOP(=S)(Oc1cnc(C(C)(C)C)nc1)OC(C)C (centres undefined) | inactive |  |
| CCOP(=S)(OCC)SCCSCC | inactive |  |
| CCCSP(=O)(OCC)SCCC | inactive |  |
| C=C(C)[C@H]1Cc2c(ccc3c2O[C@@H]2COc4cc(OC)c(OC)cc4[C@@H]2C3=O)O1 | inactive | 0.329 µM (active) |
| CC(=NC#N)N(C)Cc1ccc(Cl)nc1 | inactive |  |
| CON=C(C(=O)OC)c1ccccc1CON=C(C)c1cccc(C(F)(F)F)c1 |  | 32.8 µM (active) |
